The target in the assay is Focal adhesion kinase 1 (Homo sapiens) (UniProt Q05397). Nature of the assay: PTK2 protein binding on printed compound slides – biochemical, small-molecule microarray, 635/667 nm fluorescence, BSA, DTT, primary screen (AID 1130).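 Also: composite of spot emission at 667 nm and signal to noise over triplicate slides.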 As to conditions: 635 nm fluorescence, higher = more signal.
Focal adhesion kinase 1 (Homo sapiens), sequence (Q05397 whole entry, looked up): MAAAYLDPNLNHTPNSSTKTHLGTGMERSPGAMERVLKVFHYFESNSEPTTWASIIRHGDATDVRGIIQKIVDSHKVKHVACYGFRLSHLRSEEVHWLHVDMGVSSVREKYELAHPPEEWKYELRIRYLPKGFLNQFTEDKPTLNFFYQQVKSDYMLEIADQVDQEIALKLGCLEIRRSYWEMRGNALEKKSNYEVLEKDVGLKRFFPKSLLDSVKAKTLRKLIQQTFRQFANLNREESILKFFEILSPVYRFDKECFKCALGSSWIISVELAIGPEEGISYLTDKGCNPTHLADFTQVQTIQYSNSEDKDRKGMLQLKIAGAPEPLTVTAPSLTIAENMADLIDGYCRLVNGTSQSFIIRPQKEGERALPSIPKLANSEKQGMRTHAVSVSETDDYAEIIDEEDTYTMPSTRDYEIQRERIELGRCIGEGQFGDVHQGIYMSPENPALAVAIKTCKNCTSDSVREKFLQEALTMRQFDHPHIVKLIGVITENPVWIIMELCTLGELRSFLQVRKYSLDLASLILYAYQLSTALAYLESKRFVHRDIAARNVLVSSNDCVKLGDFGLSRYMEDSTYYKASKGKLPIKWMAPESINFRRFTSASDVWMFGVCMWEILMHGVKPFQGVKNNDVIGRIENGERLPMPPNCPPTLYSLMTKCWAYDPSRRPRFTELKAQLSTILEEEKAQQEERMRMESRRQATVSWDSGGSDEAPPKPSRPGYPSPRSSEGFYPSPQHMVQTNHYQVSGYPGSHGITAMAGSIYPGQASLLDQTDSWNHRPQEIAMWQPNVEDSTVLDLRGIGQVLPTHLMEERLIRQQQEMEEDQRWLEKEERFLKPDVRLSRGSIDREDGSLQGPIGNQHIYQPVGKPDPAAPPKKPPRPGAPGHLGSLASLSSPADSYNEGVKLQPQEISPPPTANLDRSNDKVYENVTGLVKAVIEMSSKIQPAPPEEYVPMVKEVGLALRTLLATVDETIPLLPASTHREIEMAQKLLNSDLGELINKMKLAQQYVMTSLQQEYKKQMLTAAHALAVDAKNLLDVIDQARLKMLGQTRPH
Compound `C=C(C)C1C(=C)CN([C@H](CO)c2ccccc2)C1=O` (stereo not given in full) returned a composite z-score of -0.521.
`COc1ccc(C(O)C2C=CC3C(=O)N(c4ccccc4)C(=O)C3N2Nc2ccccc2F)cc1OCc1ccccc1` (stereo not given) had a composite z-score of 1.37.
Compound `COCCCNC(=O)[C@@]1(Cc2ccccc2)N=C(c2ccc(OCCCO)cc2)O[C@H]1c1ccccc1` returned a composite z-score of 0.102.
`CC(C)C(CO)N1C(=O)[C@@H]2[C@H]3C(=O)OCC=C[C@H]3OC23C=CCN(C(C)C)C(=O)[C@@H]13` (stereo not given in full): the composite z-score is 0.0732.
With `[N-]=[N+]=Nc1ccccc1[C@H]1OC(c2ccc(OCCCO)cc2)=N[C@@]1(Cc1ccccc1)C(=O)O`, the composite z-score was 0.345.
With `Cc1ccc(S[C@]2(C(=O)NC(C)C)CC(=O)N(Cc3ccccc3Cl)[C@@H]2c2ccc(CO)cc2I)cc1`, the composite z-score was -0.0745.
Compound `CN(C)CCCCCCNC(=O)[C@@H]1C[C@@H]2C(=O)N[C@@H](CCCCN)C(=O)N2[C@@H]1c1cccc(OCCO)c1` gave a composite z-score of 2.31.
`CC(C)(C)OC(=O)CC[C@]12N=C(c3ccc(OCCCO)cc3)O[C@H]1c1ccccc1N(CCS(=O)(=O)c1ccccc1)C2=O` returned a composite z-score of 0.895.
Consider `COCCn1c(C(=O)N2CCCC2)cc2c1C[C@H]1CN(C(=O)c3ccccc3)[C@@](Cc3ccc(F)cc3)(C(=O)OC)[C@@H]21`, for which the composite z-score worked out at 1.61.
Regarding `CC1CC/C=C\[C@H]2OC34C=CCN(C(C)(C)C)C(=O)[C@H]3N(CCCCCCO)C(=O)[C@@H]4C2C(=O)O1` (stereo not given in full), the composite z-score is -0.61.
For `COCCOC(=O)N1C(=O)[C@@]2(c3cc(C#Cc4ccc(OC)cc4)ccc31)[C@H](C(N)=O)[C@H]1C(=O)O[C@H](c3ccccc3)[C@H](c3ccccc3)N1[C@@H]2c1ccccc1OCCO` the value was 0.861.
`O=C1OCCC/C=C\[C@H]2OC34C=CCN(c5ccc6ccccc6c5)C(=O)[C@H]3N(CCCCCCO)C(=O)[C@@H]4C12` (stereo not given in full) came in with a composite z-score of -0.29.
`COc1ccc([C@H]2C[C@H]3C(Br)=C[C@@H]2C(=O)[C@]32CO2)cc1` displayed a composite z-score of 0.298.
Consider `COCCOC(=O)N1C(=O)[C@@]2(c3cc(C#CCCO)ccc31)[C@H](c1ccc(OCCO)cc1)N1[C@H](c3ccccc3)[C@H](c3ccccc3)OC(=O)[C@H]1[C@@H]2C(=O)N1CCN(c2ncccn2)CC1`, for which the composite z-score amounted to 0.307.
In turn, `Cc1ccc(C(C)CC(O)C2C=CC3C(=O)N(C)C(=O)C3N2NC(=O)OC(C)(C)C)o1` (stereo not given) displayed a composite z-score of 0.759.
For `C=CC[C@@]1(C(=O)N(C)C)N=C(c2ccc(OCCCO)cc2)O[C@@H]1c1ccccc1N=[N+]=[N-]`, the composite z-score stood at 0.489.
In turn, `COCCOC(=O)N1C(=O)[C@@]2(c3cc(C#CCCO)ccc31)[C@H](C(=O)Nc1nc3ccccc3s1)[C@H]1C(=O)O[C@H](c3ccccc3)[C@H](c3ccccc3)N1[C@@H]2c1ccc(OCCO)cc1` gave a composite z-score of 0.128.
In turn, `O=C(c1ccccc1)N1Cc2ccccc2[C@@H]2OC(c3ccc(OCCCO)cc3)=N[C@]2(Cc2ccccc2)C1=O` had a composite z-score of 0.319.
The compound `NCCCCCNC(=O)[C@@H]1C[C@@H]2C(=O)N[C@@H](Cc3ccccc3)C(=O)N2[C@@H]1c1cccc(OCCO)c1` returned a composite z-score of 0.123.
`COc1ccc([C@H]2OC[C@@H]3CC4(CC=CC4)C(=O)N32)cc1` displayed a composite z-score of 0.282.
Turning to `CN1C(=O)C2C=CC(C(O)Cc3ccccc3)N(Nc3ccccc3)C2C1=O` (stereo not given), the composite z-score came out at 0.385.
The result for `[N-]=[N+]=NCc1ccccc1[C@@H]1OC(c2ccc(OCCCO)cc2)=N[C@]1(Cc1ccccc1N=[N+]=[N-])C(=O)N1CCOCC1` reads 0.536; that for `COc1ccc(CCNC(=O)[C@@]2(Sc3ccc(C)cc3)CC(=O)N(C3CCCCC3)[C@@H]2c2ccc(CO)cc2I)cc1`, 0.28; that for `[N-]=[N+]=NCc1ccccc1[C@@H]1OC(c2ccc(OCCCO)cc2)=N[C@]1(CCS(=O)(=O)c1ccccc1)C(=O)NCc1ccccc1`, 0.878.
For `O=C1OCC=C[C@H]2OC34C=CCN(CCN5CCOCC5)C(=O)[C@H]3N(CCCO)C(=O)[C@@H]4[C@@H]12` (stereo not given in full), the composite z-score stood at 0.574.
The result for `CCc1oc(CC[C@@H](CO)NC(=O)NCCn2cc(C3(O)CCCCC3)nn2)c(C(=O)OC)c1C(=O)OC` reads -0.353.
For the compound `COC(=O)[C@@]1(Cc2ccc(F)cc2)[C@H]2c3cc(C(=O)N(C)C)n(Cc4nc5ccccc5[nH]4)c3C[C@H]2CN1C(=O)c1ccccc1`, the composite z-score is 0.187.
For `COc1ccc(CCN2C(=O)[C@@]3(c4ccc([N+](=O)[O-])cc4)CC(=O)N(C4CCCCC4)[C@@H]3c3ccc(CO)cc32)cc1` the value was 0.151; for `O=C(O)[C@@]1(CCS(=O)(=O)c2ccccc2)COC(c2ccc(OCCCO)cc2)=N1`, -0.283.
As for `CC(C)C[C@@H]1NC(=O)[C@H]2C[C@@H](C(=O)NCCCCCCN)[C@@H](c3ccc(O)cc3)N2C1=O`, the composite z-score was found to be 0.496.
